According to PubChem BioAssay AID624296 (National Center for Advancing Translational Sciences (NCATS), 2012):
About 9,900 (2.8%) of roughly 350,000 compounds were called active. Not shown: some 15% with an inconclusive outcome. Many of the other results were omitted from the sample, so actives are more common in it than they were. Values without a mark were called inactive. Calls follow the shape of the dose curve; as a rule, active = well fitted activation curve with a large enough effect; inconclusive = small, poorly fitted or top-dose-only effect; inactive = no such curve, though single readings can be large or run the other way.

Assay: A quantitative high throughput screen for small molecules that induce DNA re-replication in MCF 10a normal breast cells. Also: nearly all actives have a fitted effect of over 50% in size. As to activity, positive = re-replication: % of control where 0% means no effect.
Settings: MCF 10A DNA re-replication, Hoechst nuclear intensity, 48 h; series mostly up to 46.1 µM; activity, positive = re-replication: at the top concentration
Potency is read from the fitted curve at half-maximal effect.

| Compound | activity, positive = re-replication [%] | Potency |
| --- | --- | --- |
| CCOC(=O)C(=Cc1ccccc1OC)C(=O)OCC |  | 14.6 µM (active) |
| COc1cccc(/C(C)=N/Nc2ncc(Cl)cc2Cl)c1 | 10.2 |  |
| Cc1nnc2n1N=C(c1ccccc1)CS2 | 1.39 |  |
| Cc1cccc(NS(=O)(=O)c2ccc(C)c(C(=O)NCC(c3ccccc3)N(C)C)c2)c1 (stereo not given) | 15.4 |  |
| CCC(C)C1(C2CCCC2)NC(=O)NC1=O (stereo not given) | -0.499 |  |
| COc1ccc(/C=C/C(=O)OCC(=O)N2CCN(S(=O)(=O)c3ccc(C)cc3C)CC2)cc1OC | 8.11 |  |
| CCN1C[C@@H]2[C@@H]3C(=O)N(C)C(=O)[C@@H]3[C@](C)(C1=O)N2C(=O)c1ccccc1 | -0.605 |  |
| Nc1ccccc1SC(C[N+](=O)[O-])c1ccccc1 (stereo not given) |  | 10.3 µM (active) |
| COc1ccc(S(=O)(=O)N2CCCCC2)cc1NC(=O)COc1ccccc1 | 6.28 |  |
| Cc1cc(N/N=C\c2ccc(Br)cc2)nc(-n2nc(C)cc2C)n1 |  | 18.4 µM (active) |
| C=CC[C@@H](CC(=O)NCCO)C(=O)N[C@H](C)COC(=O)[C@@H](CC=C)CC(=O)OC(C)(C)C | -32.4 |  |
| COc1cc(/C=N/NC(=O)Cc2ccccc2)cc(OC)c1OC | 4.38 |  |
| CN1c2ccc([N+](=O)[O-])cc2C(C)(C)C12C=Cc1cc(C(=O)O)ccc1O2 (stereo not given) | -11.9 |  |
| Cc1csc(=O)n1CCC(=O)OCC(=O)NNC(=O)c1ccc(Br)cc1 | -8.04 |  |
| CCN(CC)CCCNC(=O)c1ccc2c(=O)n(Cc3ccc4c(c3)OCO4)c(=S)[nH]c2c1 |  | 23.1 µM (active) |
| NC(=O)c1ccc(N2CCCC2)nc1 | -25.7 |  |
| CCN(CC)S(=O)(=O)c1ccc(OC)c(NC(=O)CCc2c(C)noc2C)c1 | -0.0933 |  |
| CCCCCCCCNS(=O)(=O)CCNC1CCCCC1 | -22.3 |  |
| Cc1cccn2c(=O)c3cc(C(=O)N4COCC4(C)C)n(C)c3nc12 | 11 |  |
| CNc1nc(=O)n(C2CCCO2)cc1C (stereo not given) | -4.08 |  |
| CCOc1ccc(C(=O)NC2CCN(C(=O)Nc3ccccc3OC)CC2)cc1 | 0.507 |  |
| COc1ccc2nc(N3CCCC(O)C3)c(C#N)cc2c1 (stereo not given) | 6.88 |  |
| O=C(CP(=O)(c1ccccc1)c1ccccc1)N1CCOCC1 | -20.5 |  |
| O=C(O)c1ccc(N/N=C/c2ccc3ncccc3c2)cc1 | -0.921 |  |
| CN1C(=O)c2ccc(NC(=O)C3CCCCC3)cc2C1=O |  | 10.3 µM (active) |

| Compound | activity, positive = re-replication [%] | Potency |
| --- | --- | --- |
| O=C(O)c1ccccc1N=N/C(=N/Nc1cc(S(=O)(=O)O)ccc1O)c1ccccc1 | -5.64 |  |
| CCn1nc(C)c(/C=N/NC(=O)Cc2ccc(Cl)cc2)c1C | -0.496 |  |
| COc1cc(C=O)c(Br)cc1OCC(=O)NCc1ccccc1 | -2.65 |  |
| CN(CC(=O)NCC(c1ccccc1)N1CCCC1)S(=O)(=O)c1ccc(Cl)cc1 (stereo not given) | 13.6 |  |
| COc1ccc(-c2cc3ncccc3cn2)cc1 | 11.1 |  |
| Cc1cccc(NC(=O)c2ccc3c(=O)n(CC4CCCO4)c(=S)[nH]c3c2)c1 (stereo not given) | 2.75 |  |
| CCOc1cc(N2CCOCC2)c(OCC)cc1NC(=O)c1cc(C)nc2ccccc12 | 4.26 |  |
| CCOc1ccc(S(=O)(=O)N2CCC(C(=O)NCC(=O)Nc3cccc(Cl)c3C)CC2)cc1 | 27.2 |  |
| CSc1ccc(/C=N\NC(=O)COc2ccc(Cl)cc2Br)cc1 |  | 13 µM (active) |
| Cc1ccc(S(=O)(=O)Cc2cc(-c3ccc(Cl)cc3)no2)cc1 | 17.2 |  |
| CC(=O)Nc1ccc(C(=O)NNC(=O)CCCCC(=O)NNC(=O)c2ccc(NC(C)=O)cc2)cc1 | 5.58 |  |
| Cc1cccc(NC(=O)c2cccc(C(F)(F)F)c2)c1 | 0.159 |  |
| Cc1ccc(NC(=O)CC(=O)Nc2ccc(C)cc2)cc1 | 2.57 |  |
| COc1cc2c(cc1CNC[C@H]1O[C@@H](n3cnc(C(N)=O)n3)[C@H](O)[C@@H]1O)OCO2 | -5.16 |  |
| COc1cc2c(cc1OC)CN(C(=O)c1cc(=O)c3ccccc3o1)CC2 |  | 10.3 µM (active) |
| CCOC(=O)N1CCN(CC(=O)c2c(C)[nH]c3ccccc23)CC1 | 12 |  |
| COC(=O)C1CC2=C(CC(C)(C)CC2=O)N(c2ccccc2)C1=O (stereo not given) | 11.7 |  |
| COc1cc(COCC(O)CN2CCN(Cc3ccc4c(c3)OCO4)CC2)cc(OC)c1OC (stereo not given) | -4.04 |  |
| COc1ccccc1C1=CC(=O)CCC1 | 4.21 |  |
| CC(Oc1ccc2c(-c3ccccc3)cc(=O)oc2c1)C(=O)NC(Cc1c[nH]c2ccccc12)C(=O)O (stereo not given) | -19.5 |  |
| Cc1coc2c(O)cc3c(c12)OC1(N2CCCCC2)C(=O)NCCCC31 (stereo not given) |  | 18.4 µM (active) |
| COc1cc(OC)c(N2CC(C(=O)Nc3cc(Cl)ccc3N3CCOCC3)CC2=O)cc1Cl (stereo not given) |  | 18.4 µM (active) |
| COc1ccc2c(c1)C(SCC(=O)NCc1ccccc1)CC(C)(C)O2 (stereo not given) | -3.92 |  |
| COc1ccccc1C(=O)c1ccccc1C(=O)c1ccccc1 | 14.2 |  |
| C/C(=C\c1ccccc1)C1NC(=O)c2c(sc3c2CCCC3)N1 (stereo not given) |  | 20.6 µM (active) |
